# Most compounds without a hit are left out; they make up all but 21% or so of the library.
# Pf growth 48h: Primary qHTS for delayed death inhibitors of the malarial parasite plastid, 48 hour incubation. P. falciparum luciferase growth in erythrocytes, 48 h. Potency, µM (top dose mostly 28.7 µM), inactives show top-dose activity change, negative = inhibition, hits mostly inhibitors. 5.9% of 310,000 active. AID 504832, 2011; active = well fitted inhibition curve with a large enough effect; inconclusive = small, poorly fitted or top-dose-only effect, or another doubt; inactive = no such curve, though single readings can be large or run the other way; note: potency is the fitted concentration of half-maximal effect; % is set by controls: 0 for no effect and ±100 for the full control effect
#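 Luciferase-expressing P. falciparum in infected erythrocytes (2% hematocrit, 0.1% parasitemia final) in RPMI 1640/0.5% Albumax were exposed to compound for 48 hours at 37 C, 5% CO2; growth read as luminescence.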
# CHX counter: Cycloheximide Counterscreen for Small Molecule Inhibitors of Shiga Toxin; cell reporter, cycloheximide protein synthesis inhibition counterscreen; max response, %; 12% of 300,000 active; in the data active = max response mostly above about 13%, no sharp cut-off; inactive = mostly below about 14%; note: read at 38.3 µM for the half of the compounds with a filed dose; 0% is about no effect
# SARS PLP yeast: qHTS of Yeast-based Assay for SARS-CoV PLP; S. cerevisiae expressing SARS-CoV PLpro, growth rescue; Potency, µM (titrated, usually from 32.9 µM), for inactives: at the highest dose activity, positive = growth rescue, actives largely listed as activators; 0.19% of 330,000 active; note: potency is the fitted concentration of half-maximal effect; 0% is about no effect; nearly all actives have a fitted effect of over 55% in size
# Shiga toxin inh: A qHTS for Small Molecule Inhibitors of Shiga Toxin; Vero cells, Shiga toxin protein synthesis inhibition reporter; 9.2% of 290,000 active; inhibition, % at 38.7 µM; in the data active = inhibition mostly above about 28%, no sharp cut-off; inactive = mostly below about 43%; note: 0% is about no effect
# NS1 inh: qHTS Assay for Inhibitors of Influenza NS1 Protein Function; 0.4% of 270,000 active; Potency, µM (highest dose often 46.1 µM), for inactives: top-dose activity, positive = more growth; note: potency is the fitted concentration of half-maximal effect; actives are rising curves; nearly all actives have a fitted effect of over 50% in size
#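 OD600 was taken as the measure of yeast growth restored by compound in an NS1-expressing S. cerevisiae strain. Cells had been washed out of glucose medium and diluted 1:100 into galactose -URA medium, pH 6.0.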
# Pf growth 96h: Primary qHTS for delayed death inhibitors of the malarial parasite plastid, 96 hour incubation. P. falciparum luciferase reporter growth, 96 h. Potency, µM (series often up to 28.7 µM), inactives show top-dose activity change, negative = inhibition, hits mostly inhibitors. 6.9% of 320,000 active. AID 504834, 2011; active = well fitted inhibition curve with a large enough effect; inconclusive = small, poorly fitted or top-dose-only effect, or another doubt; inactive = no such curve, though single readings can be large or run the other way; note: potency is the fitted concentration of half-maximal effect; % is set by controls: 0 for no effect and ±100 for the full control effect
#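 Two parasite generations (96 h, 37 C, 5% CO2) of compound exposure in infected erythrocytes (0.05% parasitemia, 2% hematocrit). Luciferase-reporter P. falciparum; decreased luminescence indicates inhibited growth, aimed at apicoplast-acting delayed death.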
# * marks the source's active call; other numbers are inactive results; ? = inconclusive; . = no result shown. Unless noted, calls come from the whole dose curve.
SMILES,Pf growth 48h,CHX counter,SARS PLP yeast,Shiga toxin inh,NS1 inh,Pf growth 96h
Cc1ccc(NC(=O)/C(=C/c2cccc([N+](=O)[O-])c2)NC(=O)C2CCCCC2)cc1,?,-1,-2%,-5,1%,.
CC(=O)c1c(C)[nH]c(C(=O)Nc2cccc(S(=O)(=O)N3CCCCC3)c2)c1C,9.3µM*,.,-1%,.,.,9.3µM*
COc1ccc(-c2cc(C(=O)N3CCCCCC3)c3cc(C)ccc3n2)cc1,?,2,-7%,-5,-64%,13µM*
Cc1ccc(NC2CCCN(C(=O)c3cnsn3)C2)cc1C (stereo not drawn),5%,7,1%,2,-11%,0%
COc1cc2c(cc1NC(=O)COc1ccccc1OC)oc1ccccc12,36%,5,-2%,36,1%,0%
CSc1sc(-c2n[nH]c(=S)n2C)c2c1C=CCC2,?,-3,17%,-6,3%,5.9µM*
COc1ccc(-c2nc(CS(=O)CC(=O)NCc3ccc(Cl)cc3)c(C)o2)cc1 (stereo not drawn),.,-4,6%,-14,8%,?
CN1/C(=C\C(=O)c2cccnc2)Sc2ccccc21,69%,42*,-2%,93*,-52%,?
CCN(CCCNC(=O)CCNC(=O)Cn1cnc2ccccc2c1=O)c1ccccc1,3%,-4,0%,-21,0%,41%
CC(C)COc1ccc(-c2nnc(-c3ccco3)o2)cc1,117%,30*,-10%,37,-116%,?
Cc1ccc(NC(=O)c2ccc(Cl)c(NC(=O)c3cccs3)c2)cc1,8%,53*,-13%,45,-41%,?
COc1cc(C(=O)c2nccc3cc(OC)c(OC)cc23)c([N+](=O)[O-])cc1OC,?,-3,1%,-5,.,?
O=C(COc1ccc(S(=O)(=O)N2CCCCC2)cc1)NC1CCCCC1,8.3µM*,-2,0%,-11,-16%,?
Cc1nc2ccccc2n2c(-c3ccccc3)c3c(=O)n(C)c(=O)n(C)c3c12,9%,-5,-1%,-7,9%,.
Fc1ccccc1CSc1nnc(-c2cccnc2)o1,144%,48*,-10%,110*,.,?
COc1ccc(/C=C/C(=O)Nc2ccccc2C(=O)N2CCCC2)cc1,-10%,24,-5%,53*,-3%,-3%
O=C(COc1ccc(S(=O)(=O)NC2CCCCC2)cc1)NC1CCCC1,-13%,-6,1%,11,2%,52%
C/C=C/c1ccc(OCC(=O)Nc2cc(S(=O)(=O)N3CCOCC3)ccc2N2CCCC2)c(OC)c1,13µM*,.,-1%,.,.,?
COC(=O)CCc1nc2cc(Cl)ccc2n(Cc2ccccc2)c1=O,-25%,7,-1%,-23,-16%,-17%
CCOC(=O)c1c(S(=O)(=O)N2CCN(C)CC2)c(C)n(C)c1C,12%,-2,0%,-14,3%,?
O=C(COCC(=O)Nc1cccc(C(F)(F)F)c1)Nc1cccc(C(F)(F)F)c1,.,5,-1%,9,12%,?
CSc1nc(C(=O)N2CCCC(Nc3ccc(C)c(C)c3)C2)cs1 (stereo not drawn),-14%,-1,-2%,1,1%,12%
CC(=O)NC(=S)NNC(=O)COc1ccc(Br)cc1,17%,21*,0%,32,.,25%
Cc1cc(C)nc(NC(=NCCc2c[nH]c3ccccc23)NC(=O)Nc2ccc(Cl)cc2)n1,2.9µM*,-3,-9%,-17,-7%,0.59µM*
COc1cc2c(cc1NC(=O)CCCN1C(=O)CCC1=O)oc1ccccc12,40%,36*,0%,79*,-7%,-4%
CC(C)C(=O)Nc1ccc(C(=O)Nc2nnc(C(C)C)s2)cc1,47%,31,1%,44*,1%,0%
O=C(NNC(=S)NC(=O)c1ccc(F)cc1)c1cccnc1,?,-4,-2%,1,-31%,7%
Cc1cc(/C=N/n2cnnc2)c(C)n1-c1ccc(OCc2ccc(Cl)cc2)cc1,.,52*,-30%,92*,-135%,12µM*

# Screening results (PubChem)
